Screen size: about 5,500 compounds; about 2,000 (36%) were called active. About 18% were inconclusive and are not listed. Cut-off read from the data, not from the text of the source: active = normalized growth mostly below about 0.91 (no sharp cut-off); inconclusive = no clear call, values can overlap the other calls; inactive = mostly above about 0.92. The list shows a part of the results.
Assay: chemical genetic growth profiling, strain panel (AID 1159580);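 note: tested at 20 µM; growth read once vehicle control cultures reached saturation at 30 °C; 1 = growth at the plate median or of vehicle wells; lower values mean less growth of the strain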
Details: growth OD

Measured: normalized growth

CC(CN1c2ccccc2Sc2cccnc21)N(C)C (stereo not given)
inactive: S. cerevisiae deletion strains, locus YAL013W, strain DEP1, hits give low values 1.02 | S. cerevisiae deletion strains, locus YBR021W, strain FUR4, hits give low values 0.987 | S. cerevisiae deletion strains, locus YBR229C, strain ROT2, hits give low values 1.02 | S. cerevisiae deletion strains, locus YCL029C, strain bik1, hits give low values 0.988 | S. cerevisiae deletion strains, locus YDL035C, strain GPR1, hits give low values 1.02 | S. cerevisiae deletion strains, locus YDL074C, strain BRE1, hits give low values 1.04 | S. cerevisiae deletion strains, locus YDL101C, strain DUN1, hits give low values 1.03 | S. cerevisiae deletion strains, locus YDL134C, strain PPH21, hits give low values 1.01 | S. cerevisiae deletion strains, locus YDL192W, strain arf1, hits give low values 0.993 | S. cerevisiae deletion strains, locus YDR101C, strain arx1, hits give low values 0.979 | S. cerevisiae deletion strains, locus YDR150W, strain NUM1, hits give low values 1.02 | S. cerevisiae deletion strains, locus YDR162C, strain NBP2, hits give low values 1.04 | S. cerevisiae deletion strains, locus YDR318W, strain mcm21, hits give low values 0.983 | S. cerevisiae deletion strains, locus YDR388W, hits give low values 0.994 | S. cerevisiae deletion strains, locus YDR502C, strain sam2, hits give low values 1.01 | S. cerevisiae deletion strains, locus YEL061C, strain CIN8, hits give low values 1.02 | S. cerevisiae deletion strains, locus YER110C, hits give low values 0.978 | S. cerevisiae deletion strains, locus YER155C, strain BEM2, hits give low values 1.01 | S. cerevisiae deletion strains, locus YER167W, strain BCK2, hits give low values 1.02 | S. cerevisiae deletion strains, locus YGL078C, strain dbp3, hits give low values 0.988 | S. cerevisiae deletion strains, locus YGL086W, strain mad1, hits give low values 0.992 | S. cerevisiae deletion strains, locus YGL248W, strain PDE1, hits give low values 1.02 | S. cerevisiae deletion strains, locus YGR078C, strain PAC10, hits give low values 1.02 | S. cerevisiae deletion strains, locus YGR135W, strain pre9, hits give low values 1.01 | S. cerevisiae deletion strains, locus YGR229C, strain SMI1, hits give low values 1.05 | S. cerevisiae deletion strains, locus YGR252W, strain gcn5, hits give low values 0.956 | S. cerevisiae deletion strains, locus YHR030C, strain SLT2, hits give low values 1.01 | S. cerevisiae deletion strains, locus YHR079C, strain IRE1 (second series), hits give low values 0.999 | S. cerevisiae deletion strains, locus YHR094C, strain hxt1, hits give low values 1 | S. cerevisiae deletion strains, locus YHR129C, strain ARP1, hits give low values 1 | S. cerevisiae deletion strains, locus YHR200W, strain rpn10, hits give low values 0.995 | S. cerevisiae deletion strains, locus YIL066C, strain RNR3, hits give low values 1.01 | S. cerevisiae deletion strains, locus YIL073C, strain SPO22, hits give low values 0.999 | S. cerevisiae deletion strains, locus YIL125W, strain kgd1, hits give low values 0.999 | S. cerevisiae deletion strains, locus YIR030C, strain dcg1, hits give low values 0.992 | S. cerevisiae deletion strains, locus YJL095W, strain BCK1, hits give low values 1.01 | S. cerevisiae deletion strains, locus YJL134W, strain LCB3, hits give low values 1.05 | S. cerevisiae deletion strains, locus YJL168C, strain set2, hits give low values 0.998 | S. cerevisiae deletion strains, locus YJL187C, strain SWE1 (second series), hits give low values 1.02 | S. cerevisiae deletion strains, locus YJR043C, strain POL32, hits give low values 1.01 | S. cerevisiae deletion strains, locus YJR075W, strain HOC1, hits give low values 1.02 | S. cerevisiae deletion strains, locus YKL009W, strain mrt4, hits give low values 1 | S. cerevisiae deletion strains, locus YKL068W, hits give low values 1 | S. cerevisiae deletion strains, locus YKL085W, strain MDH1 (second series), hits give low values 0.995 | S. cerevisiae deletion strains, locus YKL085W, strain MDH1, hits give low values 0.995 | S. cerevisiae deletion strains, locus YKL190W, strain CNB1, hits give low values 1.03 | S. cerevisiae deletion strains, locus YKR001C, strain vps1, hits give low values 0.999 | S. cerevisiae deletion strains, locus YLR039C, strain RIC1, hits give low values 1.06 | S. cerevisiae deletion strains, locus YLR058C, strain SHM2, hits give low values 1.01 | S. cerevisiae deletion strains, locus YLR102C, strain apc9, hits give low values 0.991 | S. cerevisiae deletion strains, locus YLR262C, strain YPT6, hits give low values 1.15 | S. cerevisiae deletion strains, locus YLR268W, strain sec22, hits give low values 0.998 | S. cerevisiae deletion strains, locus YLR330W, strain CHS5, hits give low values 1.01 | S. cerevisiae deletion strains, locus YLR342W, strain FKS1 (second series), hits give low values 1.03 | S. cerevisiae deletion strains, locus YLR371W, strain rom2, hits give low values 0.995 | S. cerevisiae deletion strains, locus YLR418C, strain cdc73, hits give low values 1.04 | S. cerevisiae deletion strains, locus YML016C, strain PPZ1, hits give low values 1.02 | S. cerevisiae deletion strains, locus YML032C, strain rad52, hits give low values 0.989 | S. cerevisiae deletion strains, locus YML124C, strain tub3, hits give low values 0.998 | S. cerevisiae deletion strains, locus YMR078C, strain ctf18, hits give low values 0.999 | S. cerevisiae deletion strains, locus YMR223W, strain ubp8, hits give low values 0.995 | S. cerevisiae deletion strains, locus YMR263W, strain SAP30, hits give low values 1.03 | S. cerevisiae deletion strains, locus YMR307W, strain GAS1, hits give low values 1.06 | S. cerevisiae deletion strains, locus YNL067W, strain RPL9B, hits give low values 1.02 | S. cerevisiae deletion strains, locus YNL128W, strain TEP1, hits give low values 1.02 | S. cerevisiae deletion strains, locus YNL153C, strain GIM3, hits give low values 1.03 | S. cerevisiae deletion strains, locus YNL233W, strain BNI4, hits give low values 1.01 | S. cerevisiae deletion strains, locus YNL250W, strain rad50, hits give low values 0.992 | S. cerevisiae deletion strains, locus YNL271C, strain bni1, hits give low values 1.01 | S. cerevisiae deletion strains, locus YNL298W, strain CLA4, hits give low values 0.988 | S. cerevisiae deletion strains, locus YNL307C, strain MCK1, hits give low values 0.991 | S. cerevisiae deletion strains, locus YNL322C, strain KRE1, hits give low values 1.01 | S. cerevisiae deletion strains, locus YNR052C, strain pop2, hits give low values 0.994 | S. cerevisiae deletion strains, locus YOL006C, strain TOP1, hits give low values 1.03 | S. cerevisiae deletion strains, locus YOL012C, strain htz1 0.957 | S. cerevisiae deletion strains, locus YOL147C, strain pex11, hits give low values 0.991 | S. cerevisiae deletion strains, locus YOR061W, strain CKA2, hits give low values 1.02 | S. cerevisiae deletion strains, locus YOR069W, strain VPS5, hits give low values 1 | S. cerevisiae deletion strains, locus YOR136W, strain idh2, hits give low values 0.979 | S. cerevisiae deletion strains, locus YOR144C, strain elg1, hits give low values 0.999 | S. cerevisiae deletion strains, locus YOR184W, strain ser1, hits give low values 0.985 | S. cerevisiae deletion strains, locus YOR316C, strain cot1, hits give low values 0.997 | S. cerevisiae deletion strains, locus YPL055C, strain LGE1, hits give low values 1.04 | S. cerevisiae deletion strains, locus YPL241C, strain CIN2, hits give low values 1 | S. cerevisiae deletion strains, locus YPR119W, strain clb2, hits give low values 0.995 | S. cerevisiae deletion strains, locus YPR141C, strain kar3, hits give low values 0.997 | S. cerevisiae deletion strains, locus YPR163C, strain tif3, hits give low values 1 | S. cerevisiae deletion strains, locus YPR167C, strain met16, hits give low values 1 | S. cerevisiae deletion strains, strain wtn01, hits give low values 1.01 | S. cerevisiae strains, strain wild type, hits give low values 1.01
